# Screen size: about 69,000 compounds; about 1,000 (1.4%) showed an effect of 50% or more. The sample holds strong results, similar compounds and a random draw of the others, so the mix is not that of the screen.
# Test system: Leishmania donovani
# Assay: Leishmania intramacrophage assay
# Type: functional, organism-based
# Parameters: scale not given: in the data most compounds retested in dose-response had high values
structure (smiles),measurement,setting,value
CC(C)Sc1ncccc1C(=O)NCc1ccc(O)cc1,Percent Effect,30 µM,14.96%
CCCS(=O)(=O)NCC(O)c1c(Cl)cccc1Cl (configuration not stated),Percent Effect,"30.3 µM, […]",7.191%
CCN(CC)S(=O)(=O)NCC(O)c1c(Cl)cccc1Cl (configuration not stated),Percent Effect,"30.3 µM, […]",62.85%
CCN(C)S(=O)(=O)NCC(O)c1c(Cl)cccc1Cl (configuration not stated),Percent Effect,"30.3 µM, […]",41.58%
CCCc1nc(CN2CCCC2Cn2cccn2)cs1 (configuration not stated),Percent Effect,"30.3 µM, […]",31.37%
CCC(=O)N1CCC2(CC1)CC(CC(=O)N(C)C)c1ccc(F)cc12 (configuration not stated),Percent Effect,"30.3 µM, […]",35.94%
CN(C)C(=O)CC1CC2(CCN(CC3CC3)CC2)c2cc(F)ccc21.O=C(O)C(F)(F)F (configuration not stated),Percent Effect,"30 µM, 30.03 µM",16.14%
CCN1CCC2(CC1)CC(CC(=O)N(C)C)c1ccc(F)cc12 (configuration not stated),Percent Effect,"30.3 µM, […]",64.47%
CC(=O)Nc1ccc(CNCC(O)c2ccccc2)cc1 (configuration not stated),Percent Effect,"30.3 µM, […]",-2.839%
CCOc1ccc(CNCC(O)c2ccccc2)cc1Cl.Cl (configuration not stated),Percent Effect,"30.3 µM, […]",14.87%
CCc1ccc(CNC(=O)NC2CCCc3c2cnn3CCO)s1 (configuration not stated),Percent Effect,"30.3 µM, […]",21.53%
O=C(Cc1ccccn1)N1CCCC(c2nccn2CC2CCC2)C1 (configuration not stated),Percent Effect,"30.3 µM, […]",-1.281%
CCOc1ccccc1OC1CCN(Cc2ccn(C)c(=O)c2)CC1,Percent Effect,30 µM,5.552%
CCCS(=O)(=O)N1CCC(NC(=O)c2cc3ccccc3s2)CC1,Percent Effect,"30.3 µM, […]",22.53%
CC(C)CN1CCC2(C=C(C(=O)N(C)C)c3ccccc32)CC1.O=C(O)C(F)(F)F,Percent Effect,"30.3 µM, […]",41.74%
CN1CCC2(C=C(C(=O)N(C)C)c3ccccc32)CC1,Percent Effect,"30.3 µM, […]",38.98%
CCC(=O)N1CCC2(C=C(C(=O)N3CCCC3)c3ccccc32)CC1,Percent Effect,"30.3 µM, […]",11.1%
CC(C)N1CCC2(C=C(C(=O)N(C)C)c3ccccc32)CC1.O=C(O)C(F)(F)F,Percent Effect,"30.3 µM, […]",-11.73%
CCN1CCC2(C=C(C(=O)N(C)C)c3ccccc32)CC1.O=C(O)C(F)(F)F,Percent Effect,"30.3 µM, […]",51.51%
CCC(=O)N1CCC2(C=C(C(=O)N(C)C)c3ccccc32)CC1,Percent Effect,"30.3 µM, […]",92.12%
CC(C)Cc1cc(CNc2nc(-c3cccnc3)nc3c2CNC3)no1,Percent Effect,"30.3 µM, […]",9.598%
O=C(c1cccnc1)N1CCN(CC2CC2)c2ncccc2C1,Percent Effect,"30.3 µM, […]",14.27%
O=C(c1ccoc1)N1CC[C@@H]2O[C@@H](COCc3ccccn3)CC[C@@H]21,Percent Effect,"30.3 µM, […]",-30.2%
O=C(N1CCOCC1)N1CC[C@H]2[C@@H]1CCC(=O)N2c1ccccc1,Percent Effect,"30.3 µM, […]",31.55%
CCc1nc2c(NCC3COc4cc(OC)ccc4C3)ncnc2o1 (configuration not stated),Percent Effect,"30.3 µM, […]",60.09%
CC(C)Nc1nc2c(cc1C(=O)NCC1CC1)CCNCC2.O=C(O)C(F)(F)F.O=C(O)C(F)(F)F,Percent Effect,"30 µM, 30.03 µM",30.72%
Cc1nn(CCC#N)c(C)c1CCC(=O)N(C)Cc1ccc(F)cc1F,Percent Effect,"30.3 µM, […]",2.715%
